Compound activity: PubChem BioAssay, National Center for Advancing Translational Sciences (NCATS)
NPC1 promoter act = qHTS Assay for NPC1 Promoter Activators | Huh7 NPC1 promoter luciferase reporter, 24 h | Potency, µM (doses to about 9.22 µM), without a hit: top-dose activation, usual class: activators | 320,000 tested, 2.4% active; note: % of control where 0% means no effect; nearly all actives have a fitted effect of over 60% in size
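Compounds in DMSO were transferred onto Huh7 NPC1-luciferase reporter cells pre-incubated 2 h; after 24 h at 37 °C, Amplite reagent was dispensed and luminescence recorded 10 min later.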
ELG1 genotox = qHTS screen for small molecules that induce genotoxicity in human embryonic kidney (HEK293T) cells expressing luciferase-tagged ELG1. 330,000 tested, 1.3% active. HEK293T ELG1-luciferase reporter, luminescence, 16 h. AID 504466, 2011. Potency, µM (series often up to 46 µM), for inactives: at the highest dose activity change, positive = activation, most hits filed as activators; note: % of control where 0% means no effect; nearly all actives have a fitted effect of over 60% in size
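DMSO vehicle served as control against compound-treated ELG1-luciferase HEK293T cells; exposure lasted 16 hr at 37 °C and 5% CO2, followed by ONE-Glo luminescence detection after 30 min.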
ELG1 repair inh = qHTS screen for small molecules that inhibit ELG1-dependent DNA repair in human embryonic kidney (HEK293T) cells expressing luciferase-tagged ELG1. HEK293T ELG1-luciferase reporter, luminescence, 16 h; DNA damage induced by 5-fluorouridine. Potency, µM (highest dose often 46.1 µM), inactives show top-dose activity change, negative = inhibition, actives largely listed as inhibitors. 330,000 tested, 2.3% active. AID 504467, 2011; note: % is set by controls: 0 for no effect and ±100 for the full control effect; nearly all actives have a fitted effect of over 55% in size
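In this reporter screen, reduction of luminescence relative to DMSO vehicle indicated activity. Compounds and 5-fluorouridine were added together to 2,000 cells per well, incubated for 16 hr at 37 °C, then developed with ONE-Glo.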
FLuc counter = qHTS profiling assay for firefly luciferase inhibitor/activator using purifed enzyme and Km concentrations of substrates (counterscreen for miR-21 project) | 360,000 tested, 6.9% active | Potency, µM (series often up to 57.5 µM), for the others: top-dose activity change, negative = inhibition, usual class: inhibitors | purified FLuc, Km substrates, luminescence inhibition;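 note: plate controls were vehicle for no effect and reference inhibitor for full effect; nearly all actives have a fitted effect of over 55% in size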
Target sequence (P08659 whole entry, looked up): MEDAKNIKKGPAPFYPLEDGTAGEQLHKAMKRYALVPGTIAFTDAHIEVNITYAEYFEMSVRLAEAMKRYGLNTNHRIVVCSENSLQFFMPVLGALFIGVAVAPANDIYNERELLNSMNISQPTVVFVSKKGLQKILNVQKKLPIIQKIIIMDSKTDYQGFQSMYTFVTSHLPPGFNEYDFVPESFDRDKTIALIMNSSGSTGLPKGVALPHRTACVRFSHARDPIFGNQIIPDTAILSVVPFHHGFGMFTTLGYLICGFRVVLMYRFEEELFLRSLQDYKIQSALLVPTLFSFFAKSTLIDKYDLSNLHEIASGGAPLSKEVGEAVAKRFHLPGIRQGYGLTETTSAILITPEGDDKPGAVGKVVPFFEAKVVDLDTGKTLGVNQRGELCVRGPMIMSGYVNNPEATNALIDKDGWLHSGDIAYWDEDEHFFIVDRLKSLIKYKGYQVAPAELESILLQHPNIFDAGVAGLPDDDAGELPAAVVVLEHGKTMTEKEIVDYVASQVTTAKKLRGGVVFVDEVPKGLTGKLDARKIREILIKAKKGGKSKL
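Biochemical qHTS of compounds, final roughly 60 µM downward over six points, against 10 nM purified firefly luciferase using Km concentrations of substrates (10 uM D-luciferin, 10 uM ATP) in Tris acetate pH 7.5 buffer; luminescence output.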
SMN2 splice up = qHTS Assay for Enhancers of SMN2 Splice Variant Expression | HEK293 SMN2-luciferase splicing reporter, luminescence, 30-36 h | Potency, µM (series often up to 46.1 µM), without a hit: at the highest dose activity change, positive = activation, actives largely listed as activators | 210,000 tested, 2.8% active | AID 1458, 2008; note: % of control where 0% means no effect; nearly all actives have a fitted effect of over 55% in size
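HEK293 cells carry an SMN2 minigene-luciferase reporter in which exon 7 inclusion puts luciferase in frame. Cells were seeded at 2000 cells/well, attached for 10-12 hours, then exposed to compounds for 30-36 hours at 37C before ONE-Glo luminescence.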
Rab9 prom act = qHTS Assay for Rab9 Promoter Activators; Huh7 Rab9 promoter-luciferase reporter, luminescence, 24 h; 320,000 tested, 2.8% active; Potency, µM (top dose mostly 9.22 µM), for the others: top-dose activation, negative = inhibition, actives largely listed as activators; note: % of control where 0% means no effect; nearly all actives have a fitted effect of over 60% in size
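Cell-based reporter: Huh7 stable for Rab9 promoter-driven luciferase, plated in reduced-serum medium with 10% FBS at 1500 cells/well, compound-treated 24 h at 37 °C, luminescence read after 10 min reagent.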
* marks the source's active call; other numbers are inactive results; ? = inconclusive; / = no result given; [ ] = another dose, or the depositor's remark. Most compounds without a hit are left out; they make up all but 9.4% or so of the library. Calls come from the whole dose curve; as a rule, active = well fitted curve in the direction sought with a large enough effect; inconclusive = small, poorly fitted or top-dose-only effect, or another doubt; inactive = no such curve, though single readings can be large; an effect the other way counts as inactive or inconclusive. Potency is the fitted concentration of half-maximal effect.

SMILES | NPC1 promoter act | ELG1 genotox | ELG1 repair inh | FLuc counter | SMN2 splice up | Rab9 prom act
COCCn1c(SCC(=O)Nc2ccc(NC(=O)c3ccco3)c(OC)c2)nc2ccccc2c1=O | 0% | 8% | -1% | -1% | -5% | -3%
O=C1C(Cl)=C(Nc2cccc(O)c2)C(=O)N1Cc1ccccc1 | -5% | -7% | -8% | -6% | -7% | -15%
CCOc1ccc(C2c3c(-c4ccc(C)cc4)n[nH]c3C(=O)N2c2ccc(Cl)cc2)cc1 (configuration not stated) | / | / | / | 2% | -9% | /
CCN(CC)C(=O)CSc1nnc2sc3ccccc3n12 | -2% | 1% | ? | 1% | 3% | -3%
CCOc1ccc(NC(=O)c2cc3c(C)nc4ccccc4c3o2)cc1 | -24% | -31% | 8.2µM* | 0% | -33% | -22%
Cc1nc(CC(=O)Nc2ccc(C(N)=O)cc2)cs1 | / | / | / | 1% | -26% | /
COc1ccc(CCNC(=O)CCCCn2c(=O)c3ccccc3n(Cc3ccc(Cl)cc3)c2=O)cc1OC | / | / | / | -9% | -16% | /
COc1cccc(C(=O)NCc2cn3cccc(C)c3n2)c1 | / | / | / | 5% | / | /
COc1ccccc1OCCCn1c(=O)sc2ccccc21 | 14% | 12% | ? | 15µM* | 18% | 29%
CCOC(=O)c1c(NC(=S)N2CCCCC2)sc2c1CCN(C(=O)OCC)C2 | -6% | -2% | ? | -4% | / | -1%
O=C(Nc1ccc(Cl)cc1)Nc1nnc(CSCc2ccccc2Cl)s1 | -7% | -10% | 10µM* | -1% | -47% | -14%
c1ccc(OCc2cc(-c3ccccc3)no2)cc1 | ? | 17% | ? | 12µM* | ? | 2.8µM*
O=C(Nc1ccc(N2CCOCC2)cc1)c1cccc(S(=O)(=O)N2CCCCC2)c1 | -7% | 1% | 16µM* | -16% | -38% | -1%
Cc1csc(NC(=O)CCCc2cccs2)n1 | 6% | 11% | 8% | ? | 15% | -2%
Cc1ccc(-n2c(C)cc(C(=O)COC(=O)c3ccc[nH]c3=O)c2C)cc1 | 0.32µM* | ? | ? | 2.7µM* | 2.5µM* | 0.4µM*
CCOC(=O)COc1ccc(F)cc1C(=O)c1ccn2nc(-c3ccc(Cl)cc3)cc2n1 | / | / | / | -2% | -5% | /
CCOc1ccc2nc(NC(=O)CN3CCN(C)CC3)sc2c1 | 6% | 14% | ? | ? | 23% | 10%
COc1ccc(NC(=O)N2CCN(c3nc(-c4cccc(OC)c4)cs3)CC2)cc1 | -4% | -14% | 18µM* | ? | -56% | -4%
O=C1NN(c2ccc(Cl)c(Cl)c2)C(=O)/C1=C/c1ccc(-c2ccccc2C(=O)O)o1 | -3% | 1% | -2% | ? | / | -4%
CCc1ccc(NC(=O)c2noc3c2CCC3)cc1 | 1µM* | 0.82µM* | ? | 0.67µM* | 13µM* | 0.56µM*
CCCc1nc2ccc(NC(=O)NCCC(=O)OCC)cc2c(=O)n1Cc1ccc(Cl)cc1 | 0% | -4% | 21µM* | -2% | 12% | -5%
Cc1nc(SCc2cccc(C(=O)O)c2)nc2c1CCCC2 | 21% | -5% | ? | 8.5µM* | 4.5µM* | 3%
Cc1nn(-c2ccccc2)c(N2CCCC2)c1/C=N/NC(=O)c1cc(-c2ccccn2)nc2ccccc12 | 1% | -7% | 8.2µM* | -1% | -33% | -5%
O=C(Nc1ccc(F)cc1)N1CCN(c2ccc3nnc(-c4ccc(F)cc4)n3n2)CC1 | -3% | -7% | 7.3µM* | -9% | -3% | -1%
CCOc1ccc2nc(NC(=O)COC)sc2c1 | 2µM* | 2µM* | ? | 5.4µM* | 11µM* | 1.3µM*
SMILES | NPC1 promoter act | ELG1 genotox | ELG1 repair inh | FLuc counter | SMN2 splice up | Rab9 prom act
CC(=O)c1cccc(NC(=O)CCc2c(C)nc3c(-c4ccc(F)cc4)c(C)nn3c2C)c1 | / | / | / | -3% | 4% | /
CC1NC(C(=O)O)Cc2c1[nH]c1ccccc21 (configuration not stated) | / | / | / | / | 0% | /
Cc1oc(-c2cccc3ccccc23)nc1CN1CCN(c2ncnc3ccccc23)CC1 | -5% | -19% | 15µM* | 0% | -100% | -17%
COC(=O)c1ccccc1NC(=O)CSc1nc2ccsc2c(=O)n1CCC(C)C | / | / | / | -3% | / | /
COc1ccccc1C(=O)Nc1ccc2c(c1)CCCN2C(=O)c1ccccc1 | 1% | -2% | ? | 9.5µM* | / | 4%
CC(=O)CCc1ccc(OCC(=O)Nc2cccc(S(=O)(=O)N(C)c3ccccc3)c2)cc1 | -2% | -2% | ? | 11µM* | / | -12%
C=CCn1c(=O)c2ccccc2n2c(SCC(=O)Nc3sc(C)c(CC)c3C(=O)OCC)nnc12 | -2% | -1% | ? | 2% | -23% | -2%
O=C(Nc1cccc(S(=O)(=O)N2CCOCC2)c1)c1ccc2c(=O)n3c(nc2c1)CCCCC3 | -10% | -18% | 12µM* | ? | -68% | -9%
Cc1ccc(Cn2c(=O)n(CCCCC(=O)NCCc3ccc(Cl)cc3)c(=O)c3ccccc32)cc1 | / | / | / | -2% | -8% | /
Cn1cnc2nc(NCCO)nc(NCc3ccccc3)c21 | / | / | / | / | 25% | /
COc1ccc(OC)c2sc(N3CCN(C(=O)C(C)(C)C)CC3)nc12 | / | / | / | 13µM* | / | /
Cc1ncn(-c2ccccc2O)c1C | / | / | / | / | -7%[9.22 µM] | /
COc1cccc(Cn2c(=O)n(Cc3ccco3)c(=O)c3oc4ccccc4c32)c1 | / | / | / | -10% | / | /
C=CCn1c(C)cc(C(=O)Cn2nc(C(=O)O)c3ccccc3c2=O)c1C | ? | ? | ? | 0.48µM* | 11µM* | ?
Cc1ccc(C(=O)N(Cc2ccco2)Cc2sccc2C)cc1 | / | / | / | ? | -2% | /
CCC(C)N1CC(O)=C(c2nc3ccccc3[nH]2)C1=N (configuration not stated) | ? | ? | ? | 17µM* | -6% | ?
Cc1ccc(C(=O)N2CCc3cc(CNC(=O)c4ccccc4F)ccc32)cc1 | / | / | / | 19µM* | / | /
Nc1ccnc2c1ncn2[C@@H]1O[C@H](CO)[C@@H](O)[C@H]1O | / | / | / | / | -24% | /
C[C@H]1COC(=O)[C@H](Cc2ccc(F)cc2)C/C=C\C[C@@H](CC(=O)N(CCO)Cc2ccccc2)C(=O)N1 | / | -3% | -17% | / | / | /
COc1cccc(C(=O)O/N=C(\C)c2cnccn2)c1 | -6% | -4% | 9% | 5.4µM* | / | -3%
CC(C)/C=C1\CCc2c([nH]c3ccccc23)C1=O | 12% | -14% | 17% | ? | / | ?
